# Assay results published in article PMC7862700, “An all-to-all approach to the identification of sequence-specific readers for epigenetic DNA modifications on cytosine”.
# Experiments:
# Test in all cases: DAPPL (digital affinity profiling via proximity ligation, sequencing); 10 mM Tris-HCl pH 7.5, 50 mM NaCl, 1 mM DTT, 4% glycerol, room temperature, 30 min; GST-TFs on glutathione beads, 16-mer random dsDNA library, 0.1% formaldehyde crosslink after washing; high values mean tight binding
# Settings in all cases: protein: recombinant; tags: N-terminal GST; dsDNA, one strand shown
# FLI1 = biological target: T1, FLI1 (Homo sapiens, UniProt Q01543 1-452)
# T1 sequence: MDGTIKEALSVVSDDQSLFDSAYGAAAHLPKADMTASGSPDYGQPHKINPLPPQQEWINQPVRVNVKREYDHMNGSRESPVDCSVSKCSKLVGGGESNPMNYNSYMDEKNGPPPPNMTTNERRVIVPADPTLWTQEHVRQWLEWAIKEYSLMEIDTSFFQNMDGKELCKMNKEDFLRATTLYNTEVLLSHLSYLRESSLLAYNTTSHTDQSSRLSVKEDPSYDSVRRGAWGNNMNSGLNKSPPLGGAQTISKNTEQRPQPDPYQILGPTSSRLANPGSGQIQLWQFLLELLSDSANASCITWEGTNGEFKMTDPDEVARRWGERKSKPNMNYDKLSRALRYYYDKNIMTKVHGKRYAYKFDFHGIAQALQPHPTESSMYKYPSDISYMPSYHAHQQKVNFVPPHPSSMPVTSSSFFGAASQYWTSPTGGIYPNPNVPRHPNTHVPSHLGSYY
# Outline: (§1)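 The binding signal reported is, for every hexamer, its read frequency for a factor over its read frequency for the tag-only sample. Reads came from pools of yeast-expressed, GST-fused human transcription factors on glutathione beads, barcoded with DNA and mixed with that sample, which were incubated with 200 nmole of a random double-stranded 16-mer DNA library in Tris/NaCl/DTT/glycerol buffer at room temperature for 30 min. After washing, the pools were crosslinked with 0.1% formaldehyde, proximity-ligated with BsaI/T4 ligase for 1 h at 37 °C, PCR-amplified and sequenced on an Illumina NextSeq500.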
# ELK1 = biological target: T2, ELK1 (Homo sapiens, UniProt P19419 1-428)
# T2 sequence: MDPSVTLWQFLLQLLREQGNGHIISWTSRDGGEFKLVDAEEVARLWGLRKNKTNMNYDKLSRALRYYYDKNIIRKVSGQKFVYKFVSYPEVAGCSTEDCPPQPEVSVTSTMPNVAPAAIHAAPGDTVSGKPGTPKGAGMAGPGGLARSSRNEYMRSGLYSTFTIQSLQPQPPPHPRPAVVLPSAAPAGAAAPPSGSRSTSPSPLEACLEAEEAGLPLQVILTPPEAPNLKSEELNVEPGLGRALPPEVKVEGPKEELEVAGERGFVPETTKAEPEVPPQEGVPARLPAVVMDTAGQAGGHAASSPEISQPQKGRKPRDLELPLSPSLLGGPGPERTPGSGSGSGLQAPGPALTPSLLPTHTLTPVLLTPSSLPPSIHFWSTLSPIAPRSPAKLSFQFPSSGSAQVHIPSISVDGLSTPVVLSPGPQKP
# Outline: as §1
# GABPA = biological target: T3, GABPA (Homo sapiens, UniProt Q06546 1-454)
# T3 sequence: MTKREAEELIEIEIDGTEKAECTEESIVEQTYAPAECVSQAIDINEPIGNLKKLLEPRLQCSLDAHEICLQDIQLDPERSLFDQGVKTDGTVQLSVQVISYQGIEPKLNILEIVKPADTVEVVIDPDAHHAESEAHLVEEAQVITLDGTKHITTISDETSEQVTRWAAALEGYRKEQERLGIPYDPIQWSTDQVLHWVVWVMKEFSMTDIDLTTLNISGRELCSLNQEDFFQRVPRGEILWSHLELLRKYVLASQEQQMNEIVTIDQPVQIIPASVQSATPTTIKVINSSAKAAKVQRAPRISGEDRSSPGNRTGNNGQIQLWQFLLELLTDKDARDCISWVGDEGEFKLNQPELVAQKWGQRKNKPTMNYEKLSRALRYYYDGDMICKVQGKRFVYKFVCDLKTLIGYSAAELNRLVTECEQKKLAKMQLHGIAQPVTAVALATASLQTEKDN
# Outline: as §1
# ERG = biological target: T4, ERG (Homo sapiens, UniProt P11308 1-479)
# T4 sequence: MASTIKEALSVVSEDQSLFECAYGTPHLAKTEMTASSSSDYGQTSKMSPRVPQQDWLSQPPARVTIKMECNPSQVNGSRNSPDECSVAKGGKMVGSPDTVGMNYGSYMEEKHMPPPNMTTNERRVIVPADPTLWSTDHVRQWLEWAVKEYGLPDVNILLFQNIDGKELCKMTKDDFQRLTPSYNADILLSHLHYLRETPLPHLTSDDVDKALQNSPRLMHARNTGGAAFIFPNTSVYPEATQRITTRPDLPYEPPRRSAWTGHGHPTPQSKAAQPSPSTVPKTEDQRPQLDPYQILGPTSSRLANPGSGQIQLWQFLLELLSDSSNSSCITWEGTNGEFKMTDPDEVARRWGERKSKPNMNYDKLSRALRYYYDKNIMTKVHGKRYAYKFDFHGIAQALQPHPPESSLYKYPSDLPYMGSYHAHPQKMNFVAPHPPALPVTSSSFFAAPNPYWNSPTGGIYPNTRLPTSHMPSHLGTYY
# Outline: as §1
# ELF1 = ELF1 (Homo sapiens, UniProt P32519 1-619)
# Chain of ELF1 (P32519 whole entry): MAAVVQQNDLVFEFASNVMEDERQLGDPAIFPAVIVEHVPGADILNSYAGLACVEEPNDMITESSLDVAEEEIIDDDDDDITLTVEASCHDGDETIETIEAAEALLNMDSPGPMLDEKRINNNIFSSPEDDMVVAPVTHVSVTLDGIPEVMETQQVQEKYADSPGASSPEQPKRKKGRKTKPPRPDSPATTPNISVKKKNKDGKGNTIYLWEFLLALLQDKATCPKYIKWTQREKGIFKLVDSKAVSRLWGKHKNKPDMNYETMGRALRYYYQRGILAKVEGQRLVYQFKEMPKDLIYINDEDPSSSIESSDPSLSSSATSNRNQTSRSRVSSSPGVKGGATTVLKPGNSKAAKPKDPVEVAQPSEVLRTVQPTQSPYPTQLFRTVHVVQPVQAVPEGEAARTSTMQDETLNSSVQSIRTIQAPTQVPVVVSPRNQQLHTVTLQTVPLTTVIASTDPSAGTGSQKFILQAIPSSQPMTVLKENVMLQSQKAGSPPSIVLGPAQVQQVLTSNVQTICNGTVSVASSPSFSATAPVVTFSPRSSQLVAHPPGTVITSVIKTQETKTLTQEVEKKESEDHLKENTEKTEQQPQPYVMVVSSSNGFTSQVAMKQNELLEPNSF
# Outline: as §1
# EHF = biological target: T5, EHF (Homo sapiens, UniProt Q9NZC4 1-300)
# T5 sequence: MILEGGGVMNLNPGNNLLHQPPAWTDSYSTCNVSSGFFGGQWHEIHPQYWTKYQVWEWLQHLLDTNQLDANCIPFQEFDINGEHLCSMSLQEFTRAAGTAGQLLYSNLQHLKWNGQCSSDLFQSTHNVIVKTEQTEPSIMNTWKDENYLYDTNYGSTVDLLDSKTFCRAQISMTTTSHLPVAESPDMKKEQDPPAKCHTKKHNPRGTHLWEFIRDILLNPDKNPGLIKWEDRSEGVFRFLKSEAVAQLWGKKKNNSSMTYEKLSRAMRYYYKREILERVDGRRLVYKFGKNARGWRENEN
# Outline: as §1
# SPI1 = SPI1 (Homo sapiens, UniProt P17947 1-270)
# Outline: as §1
# SPIB = SPIB (Homo sapiens, UniProt Q01892 1-262)
# Chain of SPIB (Q01892 whole entry): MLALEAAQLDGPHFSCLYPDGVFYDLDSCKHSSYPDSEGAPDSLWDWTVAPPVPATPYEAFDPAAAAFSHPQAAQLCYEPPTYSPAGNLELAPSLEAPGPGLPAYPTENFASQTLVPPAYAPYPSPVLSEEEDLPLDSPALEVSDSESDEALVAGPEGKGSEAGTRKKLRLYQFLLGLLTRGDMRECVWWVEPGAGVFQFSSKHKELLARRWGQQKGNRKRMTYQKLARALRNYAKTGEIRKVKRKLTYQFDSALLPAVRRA
# Outline: as §1
# ELK3 = biological target: T6, ELK3 (Homo sapiens, UniProt P41970 1-407)
# T6 sequence: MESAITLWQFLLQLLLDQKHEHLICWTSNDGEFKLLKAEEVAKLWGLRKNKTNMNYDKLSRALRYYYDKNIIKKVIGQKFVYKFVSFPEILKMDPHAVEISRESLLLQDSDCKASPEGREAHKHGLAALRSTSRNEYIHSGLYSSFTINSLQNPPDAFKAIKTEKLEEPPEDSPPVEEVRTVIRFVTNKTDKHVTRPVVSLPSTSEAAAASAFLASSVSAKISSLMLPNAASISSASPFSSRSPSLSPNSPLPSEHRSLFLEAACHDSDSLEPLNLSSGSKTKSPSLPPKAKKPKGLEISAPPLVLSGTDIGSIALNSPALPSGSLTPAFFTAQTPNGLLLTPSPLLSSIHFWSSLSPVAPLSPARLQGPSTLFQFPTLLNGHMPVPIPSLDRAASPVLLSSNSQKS
# Outline: as §1
sequence,measurement,setting,value
CTTGTC,binding signal,FLI1,"1.17 fold enrichment (6-mer frequency, TF over GST control)"
same,binding signal,ELK1,"1.33 fold enrichment (6-mer frequency, TF over GST control)"
same,binding signal,GABPA,"1.32 fold enrichment (6-mer frequency, TF over GST control)"
same,binding signal,ERG,"1.19 fold enrichment (6-mer frequency, TF over GST control)"
same,binding signal,ELF1,"1.22 fold enrichment (6-mer frequency, TF over GST control)"
same,binding signal,EHF,"1.19 fold enrichment (6-mer frequency, TF over GST control)"
same,binding signal,SPI1,"1.35 fold enrichment (6-mer frequency, TF over GST control)"
same,binding signal,SPIB,"1.23 fold enrichment (6-mer frequency, TF over GST control)"
same,binding signal,ELK3,"1.34 fold enrichment (6-mer frequency, TF over GST control)"
